Screening data (PubChem BioAssay)
GDH-TPI counter-1 = counter-screen for M. tuberculosis FBA inhibitors: GDH-TPI coupled enzymes. AID 588335. 360,000 tested, 1.2% active. inhibition, % at 4.8 µM. GDH-TPI coupled enzyme counterscreen, NADH absorbance; in the data active = inhibition above about 30%;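 also: 0% = DMSO wells and 100% = wells lacking the enzyme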
RecA intein inh = blocks M. tuberculosis RecA intein splicing. P9WHJ3. cell-free RecA intein splicing, fluorescence. inhibition, % (concentration not given with the values). 290,000 tested, 0.75% active; in the data active = inhibition above about 30%;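 also: 0% = vehicle wells and 100% = reference inhibitor control wells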
UGM FP inh = Mtb UDP-galactopyranose mutase inhibition. P9WIQ1. purified UGM, fluorescence polarization probe displacement. inhibition, % at 10 µM. 320,000 tested, 0.06% active. AID 504406; in the data active = inhibition above about 10%, passing the limit was not always enough
Mtb betalactam = beta-lactam sensitization of Mtb H37Rv; AID 434955; inhibition, % at 25 µM; 330,000 tested, 0.27% active; M. tuberculosis H37Rv growth with meropenem, percent inhibition; call rule not given here;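 also: growth measured after seven days incubation then overnight dye step; 0% = bacteria only wells and 100% = bacteria with antibiotic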
Rv3671c inh = inhibitors of M. tuberculosis serine protease Rv3671c. P9WHR9. inhibition, % at 5.96 µM. 320,000 tested, 0.048% active; in the data active = inhibition above about 38%;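 also: extracellular domain of Rv3671c used as enzyme; 0% = enzyme with DMSO and 100% = no enzyme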
FBA Mtb inh = inhibitors of M. tuberculosis fructose-bisphosphate aldolase | inhibition, % at 1 µM | 360,000 tested, 2.3% active | P9WQA3 | purified M. tuberculosis FBA, fluorescence read-out;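 also: 0% = vehicle and 100% = reference inhibitor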
Target sequence (P9WQA3 whole entry, looked up): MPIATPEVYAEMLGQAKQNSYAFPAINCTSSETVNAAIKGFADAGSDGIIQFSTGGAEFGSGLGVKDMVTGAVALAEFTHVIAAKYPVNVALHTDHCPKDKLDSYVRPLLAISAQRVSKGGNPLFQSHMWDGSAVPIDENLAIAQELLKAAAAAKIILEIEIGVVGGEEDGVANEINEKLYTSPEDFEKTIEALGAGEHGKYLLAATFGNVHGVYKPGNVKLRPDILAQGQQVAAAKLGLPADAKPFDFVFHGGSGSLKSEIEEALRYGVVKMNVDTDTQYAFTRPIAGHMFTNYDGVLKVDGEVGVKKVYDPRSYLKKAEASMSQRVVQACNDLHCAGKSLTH
Mtb FBA inh conf = confirmation of M. tuberculosis fructose-bisphosphate aldolase inhibitors; shares compounds with FBA Mtb inh; purified M. tuberculosis FBA, fluorescence read-out; inhibition, % at 1 µM; 5,600 tested, 78% active;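 also: 0% = vehicle wells and 100% = reference inhibitor wells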
GDH-TPI counter-2 = counter-screen for M. tuberculosis FBA inhibitors: GDH-TPI coupled enzyme inhibition. 5,600 tested, 81% active. inhibition, % at 1 µM. shares compounds with FBA Mtb inh. AID 652141. GDH-TPI coupled enzyme counterscreen, fluorescence; in the data active = inhibition above about 10%
Numbers without * were called inactive; · = not tested or not shown; + = active, no number. Hits are enriched below; roughly 4% of the tested compounds scored in any of these assays. Rule as the data show it, unless noted: active = inhibition above about 27%; inactive = the rest.

SMILES	GDH-TPI counter-1	RecA intein inh	UGM FP inh	Mtb betalactam	Rv3671c inh	FBA Mtb inh	Mtb FBA inh conf	GDH-TPI counter-2
O=C1c2ccccc2-c2cccc3cccc1c23	8	·	·	·	·	3	·	·
CCCC(C)C(=O)Nc1nc(C)c(-c2csc(Nc3ccc(Cl)cc3)n2)s1 (stereo not drawn)	4	3	-1	1	-2	0	·	·
O=C(NCc1ccccc1Cl)C1CCN(S(=O)(=O)c2ccc(N3CCCC3=O)cc2)CC1	6	1	-1	-5	-3	1	·	·
CC(C(=O)Nc1ccccn1)(c1ccccc1)c1ccccc1	3	2	3	1	·	2	·	·
COc1ccc(-c2cc(C(=O)N(C)CC(=O)Nc3cccc(F)c3)c3ccccc3n2)cc1	7	0	-1	-2	-15	54*	115*	83*
COc1ccc(CCNC(=O)CNC(=O)c2ccco2)cc1	-5	0	1	2	6	2	·	·
CC(C)NC(=O)C1Cc2c(-c3ccc4c(c3)OCO4)ccnc2O1 (stereo not drawn)	4	·	·	·	·	52*	111*	91*
CCC(CC)NC(=O)Nc1ccc(F)cc1F	-2	-1	-1	-11	-8	-2	·	·
COc1ccc2cc(C(=O)NCc3ccco3)c(=O)oc2c1	33*	-4	-5	5	7	46*	35*	26*
OCc1ccccc1-c1nc(NCC2CC2)nc2ccsc12	10	·	·	·	·	72*	63*	55*
Cc1ccccc1-c1nc(NC(C)C)nc2ccsc12	22	·	·	·	·	64*	+	+
CCCCNC(=O)C(C)N(CCN(C)C)C(=O)CCCN1C(=O)NC(c2ccc([N+](=O)[O-])cc2)C(C(=O)OCc2ccccc2)=C1C (stereo not drawn)	6	·	·	·	·	8	·	·
COC(=O)c1sccc1NC(=S)Nc1ccc(F)cc1F	6	0	1	-15	-2	70*	79*	51*
CC(=O)N(CC(=O)Nc1nn(-c2ccccc2)nc1C(N)=O)Cc1ccccc1	2	-1	-3	1	0	43*	1	-3
OC[C@@H]1[C@@H](c2ccccc2)C(c2ccccc2)=NN1c1ccccc1	3	·	·	·	·	49*	120*	91*
CCN1C(=O)c2cccc3c(S(=O)(=O)N4CCC(C)CC4)ccc1c23	-5	·	2	-5	0	14	·	·
COc1cccc(/C=C/C(=O)OCC(=O)c2c(N)n(C)c(=O)n(C)c2=O)c1	19	·	-2	12	-1	63*	86*	59*
O=C(NCc1cccnc1)c1ccc(-c2ccc(Cl)cc2)o1	2	2	-1	-2	-6	29*	113*	103*
CC(=O)c1sc(Nc2nc3ccc(F)cc3s2)nc1C	4	-1	2	54	0	27*	+	161*
CC(C(=O)NC1CCCC1)N1C(=O)c2cccc3cccc1c23 (stereo not drawn)	9	-12	3	-2	-1	2	·	·
CCOC(=O)/C(C(=O)Nc1ccccc1Br)=C1/NC(C)(C)Cc2ccccc21	28	1	0	2	-4	2	·	·
Cc1cccc(C2=NN(c3ccccc3)[C@H](CO)[C@H]2c2ccc(F)cc2)c1	3	·	·	·	·	63*	91*	61*
COc1ccc2cc(C#N)c(N3CCOCC3)nc2c1	5	-7	1	5	1	37*	66*	63*
CC(=O)c1c(COC(=O)c2ccccc2)nc2ccccc2[n+]1[O-]	2	6	-4	6	-4	-1	·	·
C=CC[C@@H](CC(=O)N[C@H](CO)Cc1ccccc1)C(=O)NCCOC(=O)[C@@H](CC=C)Cc1ccc(F)cc1	5	·	-3	4	-2	5	·	·
SMILES	GDH-TPI counter-1	RecA intein inh	UGM FP inh	Mtb betalactam	Rv3671c inh	FBA Mtb inh	Mtb FBA inh conf	GDH-TPI counter-2
FC(F)(F)c1ccccc1Cc1c(-c2ccco2)nc2ccc(Cl)cn12	·	·	·	·	·	6	·	·
CCCn1c(N)c(N2CCCCC2)c(=O)n(CC(=O)Nc2ccc(C(C)=O)cc2)c1=O	-2	·	1	-4	3	0	·	·
COCCN(CCOC)c1cc(C)c(C#N)c2nc3ccccc3n12	7	-201	-1	-7	-5	39*	43*	41*
COC(=O)C1=CN(CC2CCCO2)C=C(C(=O)OC)C1c1cc(OC)c(OC)c(OC)c1 (stereo not drawn)	18	-76	0	-9	-5	52*	0	-5
Cc1ccc(C(=O)N/N=C2/NC(=O)CC(C(=O)Nc3ccccc3)S2)cc1 (stereo not drawn)	6	3	0	0	11	3	·	·
Cc1ccc(N(CC(=O)N/N=C/c2ccc(OCC(N)=O)cc2)S(C)(=O)=O)cc1Cl	6	-1	2	-9	11	8	·	·
CCOC(=O)c1cc2cc(OC)ccc2[nH]1	5	5	1	-7	-3	41*	45*	42*
COCCn1nnnc1CN(Cc1ccco1)Cc1cc2cc3c(cc2[nH]c1=O)OCO3	22	-12	1	-1	-6	48*	+	+
CCCCN(CCCC)CCCN1CC(=O)N2[C@@H](Cc3c([nH]c4ccccc34)C2(C)C)C1=O	0	0	0	2	-6	1	·	·
CCOC(=O)C1CCN(c2nc(C)cc(C)c2C#N)CC1	0	-1	-1	-5	5	28*	170*	124*
CC(=O)c1c(N2CCOCC2)nc(=S)n(-c2ccc([N+](=O)[O-])cc2)c1C	8	-4	1	-18	-3	6	·	·
Cc1cc(OC(C)C(=O)NCCCn2ccnc2)c2c(C)c(C)c(=O)oc2c1 (stereo not drawn)	11	0	0	-4	-3	79*	134*	99*
Cc1ccc(NC(=O)Cn2c(/C=C/c3ccccc3)nc3ccccc32)cc1C	10	-1	0	-3	-2	29*	68*	53*
O=C(Cn1c(=O)oc2ccccc21)N1CCN(c2ccc(N3CCOCC3)nn2)CC1	14	-4	-1	8	-3	28*	132*	80*
COc1ccc2c(c1OC)C(=O)N(c1ccccn1)C2	1	1	0	4	-10	45*	115*	106*
O=C(c1ccccc1)c1ccc(C(=O)N2CCN(c3ccc(O)cc3)CC2)cc1	0	·	1	-5	2	1	·	·
COc1cc(C(=O)NCCCNc2nc3c(C)cc(C)cc3cc2C#N)cc(OC)c1OC	-4	-12	3	9	-3	15	·	·
Cc1cc(C(=O)Nc2ccc3c(c2)OCCO3)co1	-1	5	1	-4	4	-2	·	·
CC(=O)c1cccc(NC(=O)/C(=C\c2cccnc2)NC(=O)c2ccco2)c1	5	-1	1	-2	17	1	·	·
CCOC(=O)C(NC(=O)OC(C)C)(Nc1nccs1)C(F)(F)F (stereo not drawn)	-4	·	-1	3	-1	1	·	·
